m-calpain inh: calpain II (pig) inhibition | purified calpain II, fluorogenic peptide substrate, 30 min | inhibition, % at 16 µM | actives 0.37% (n = 220,000) | AID 1236;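 active = inhibition above about 50%, limit read from the data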
aDG glyco act: increases alpha dystroglycan glycosylation | AID 624168 | Pro5-aDG cells, alpha-DG glycosylation AlphaScreen (IIH6); 0% Pro5, 100% B10-LARGE cell signal | activation, % at 10 µM | actives 0.22% (n = 360,000);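 active = activation of at least 8% versus controls, or a plate z-score of at least 8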;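 note: Pro5 are CHO cells carrying HIG-tagged alpha-DG that lacks glycosylation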
FAS TE block: FAS thioesterase (human) inhibition; P49327; recombinant FAS-TE, OMFH fluorogenic substrate, fluorescence endpoint; inhibition, % at 15 µM; actives 0.67% (n = 360,000);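 active = compounds whose normalised, plate-corrected inhibition of enzyme fluorescence in the single-dose primary screen is 50% or more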
Target sequence (P49327 whole entry, looked up): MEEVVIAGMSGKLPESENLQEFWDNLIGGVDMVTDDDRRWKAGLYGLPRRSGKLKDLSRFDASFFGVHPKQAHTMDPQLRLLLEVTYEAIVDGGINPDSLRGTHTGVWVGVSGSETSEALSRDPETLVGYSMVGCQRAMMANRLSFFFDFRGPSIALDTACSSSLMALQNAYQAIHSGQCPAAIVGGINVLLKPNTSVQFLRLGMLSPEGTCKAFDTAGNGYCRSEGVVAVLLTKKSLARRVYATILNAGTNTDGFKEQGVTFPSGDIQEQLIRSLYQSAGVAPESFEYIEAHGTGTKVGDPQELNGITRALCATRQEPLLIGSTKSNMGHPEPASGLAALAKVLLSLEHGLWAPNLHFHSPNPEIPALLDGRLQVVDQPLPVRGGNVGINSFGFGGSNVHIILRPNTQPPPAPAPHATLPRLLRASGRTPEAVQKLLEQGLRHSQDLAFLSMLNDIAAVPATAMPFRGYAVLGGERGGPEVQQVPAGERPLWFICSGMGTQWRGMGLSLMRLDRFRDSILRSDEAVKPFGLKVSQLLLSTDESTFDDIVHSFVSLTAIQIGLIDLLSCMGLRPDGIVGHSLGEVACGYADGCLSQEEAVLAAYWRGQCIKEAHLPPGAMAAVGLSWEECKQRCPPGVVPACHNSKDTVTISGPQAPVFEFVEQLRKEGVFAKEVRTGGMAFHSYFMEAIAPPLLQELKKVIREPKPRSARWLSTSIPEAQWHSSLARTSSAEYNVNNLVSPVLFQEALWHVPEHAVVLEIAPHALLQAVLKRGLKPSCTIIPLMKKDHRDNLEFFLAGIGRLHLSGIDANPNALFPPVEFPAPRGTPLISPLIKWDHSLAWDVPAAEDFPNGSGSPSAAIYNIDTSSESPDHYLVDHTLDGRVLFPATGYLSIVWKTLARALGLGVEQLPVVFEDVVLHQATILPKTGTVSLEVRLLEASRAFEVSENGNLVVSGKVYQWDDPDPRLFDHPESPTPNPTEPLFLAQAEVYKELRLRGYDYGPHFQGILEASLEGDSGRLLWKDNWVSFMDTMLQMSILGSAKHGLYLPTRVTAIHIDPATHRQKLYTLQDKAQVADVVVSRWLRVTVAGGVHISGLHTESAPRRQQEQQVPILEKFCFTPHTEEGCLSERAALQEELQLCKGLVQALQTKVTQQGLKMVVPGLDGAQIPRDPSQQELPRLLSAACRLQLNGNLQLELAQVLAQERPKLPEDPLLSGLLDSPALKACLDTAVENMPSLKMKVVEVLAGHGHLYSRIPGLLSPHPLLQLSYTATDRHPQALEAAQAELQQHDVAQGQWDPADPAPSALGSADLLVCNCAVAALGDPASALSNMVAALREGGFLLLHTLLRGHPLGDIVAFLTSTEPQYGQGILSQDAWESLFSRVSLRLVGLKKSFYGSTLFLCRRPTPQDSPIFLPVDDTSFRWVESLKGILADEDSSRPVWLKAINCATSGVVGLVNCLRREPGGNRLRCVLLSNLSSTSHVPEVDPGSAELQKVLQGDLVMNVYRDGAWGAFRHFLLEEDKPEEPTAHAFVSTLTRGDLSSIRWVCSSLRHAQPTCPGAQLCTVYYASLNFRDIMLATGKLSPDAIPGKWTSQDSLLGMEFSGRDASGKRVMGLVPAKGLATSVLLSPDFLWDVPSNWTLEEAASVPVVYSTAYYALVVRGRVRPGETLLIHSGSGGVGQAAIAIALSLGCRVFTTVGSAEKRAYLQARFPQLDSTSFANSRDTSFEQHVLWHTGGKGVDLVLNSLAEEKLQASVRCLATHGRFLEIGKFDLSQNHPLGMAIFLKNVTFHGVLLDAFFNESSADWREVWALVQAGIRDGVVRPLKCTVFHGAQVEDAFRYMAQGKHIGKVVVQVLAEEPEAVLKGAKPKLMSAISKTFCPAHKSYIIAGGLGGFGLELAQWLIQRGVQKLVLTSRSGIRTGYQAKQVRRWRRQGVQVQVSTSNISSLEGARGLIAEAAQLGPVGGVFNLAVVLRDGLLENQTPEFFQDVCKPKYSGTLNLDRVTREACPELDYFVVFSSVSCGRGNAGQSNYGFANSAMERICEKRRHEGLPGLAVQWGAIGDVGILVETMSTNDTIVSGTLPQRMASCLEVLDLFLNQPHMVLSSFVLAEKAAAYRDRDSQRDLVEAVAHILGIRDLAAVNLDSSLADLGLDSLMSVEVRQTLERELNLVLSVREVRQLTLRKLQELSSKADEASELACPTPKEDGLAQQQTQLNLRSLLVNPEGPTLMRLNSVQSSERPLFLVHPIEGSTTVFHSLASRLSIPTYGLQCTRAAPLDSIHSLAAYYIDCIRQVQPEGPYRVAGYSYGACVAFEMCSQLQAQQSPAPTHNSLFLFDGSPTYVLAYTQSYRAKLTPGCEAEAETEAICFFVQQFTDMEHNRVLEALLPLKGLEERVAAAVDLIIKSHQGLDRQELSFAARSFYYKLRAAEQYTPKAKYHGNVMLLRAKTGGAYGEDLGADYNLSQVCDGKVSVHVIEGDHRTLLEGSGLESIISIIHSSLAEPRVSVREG
TAG inh: inhibitors of triacylglycerol accumulation; inhibition, % at 12.5 µM; H9c2 cells, Nile Red lipid (TAG) fluorescence; cells loaded with 200 µM oleic acid; actives 0.66% (n = 230,000); AID 651582;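 active = pattern-corrected inhibition of lipid staining of at least 50% with the nuclear-stain viability signal not falling by more than 50%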
MIN6 prolif: MIN6 beta-cell proliferation induction; MIN6 cells proliferation, ATPlite luminescence, 48 h; cells starved in 0.2% serum; 100% = growth in 10% serum; proliferation, % at 10 µM; actives 0.29% (n = 330,000);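 active = compounds whose signal lies at least 3.5 SD above the mean of all wells on their plate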
Cardio protect: modulators protecting cardiomyocytes from myocardial damage. H9c2 cardiomyocytes, H2O2 injury protection, ATPLite, 2 h. protection from H2O2 cell death, % at 20 µM. actives 0.63% (n = 360,000);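 active = compounds giving at least 50% protection of heart cells from peroxide-induced death in the single-dose screen, raw or plate-pattern-corrected value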
FAS-TE inh conf: FAS thioesterase (human) inhibition, confirmation; AID 624325; actives 45% (n = 2,300); inhibition, % at 15 µM; shares compounds with FAS TE block; recombinant FAS-TE, OMFH fluorogenic substrate, fluorescence;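 active = compounds inhibiting the enzyme by at least 50% at 15 µM in any one of the replicates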
A number is an active result; - = inactive; . = no result shown. Only some compounds are listed: those with a hit (about 2.3% of all), similar ones and a draw of the others.

SMILES	m-calpain inh	aDG glyco act	FAS TE block	TAG inh	MIN6 prolif	Cardio protect	FAS-TE inh conf
Cc1ccc(S(=O)(=O)Oc2ccc(/C=C(/NC(=O)c3ccccc3)C(=O)Nc3ccccc3)cc2)cc1	-	-	55	-	-	-	-
Fc1cnc(N/N=C/c2ccc(-c3ccc(Br)cc3)o2)nc1N1CCOCC1	-	-	-	-	-	-	.
O=C(Nc1ccccc1)Nc1sccc1-c1nc2ccccc2s1	-	-	-	-	-	-	.
Cc1ccc(NC(=O)CSc2nc3cc(C(=O)NCC4CCCO4)ccc3c(=O)n2CC2CCCO2)cc1 (centres undefined)	.	-	-	-	.	-	.
COc1ccccc1C(=O)NC(=O)COC(=O)c1cnccn1	.	-	-	-	.	-	.
CCOC(=O)c1c(NC(=O)COC(=O)c2ccc(Cl)nc2)sc(C(=O)N(C)C)c1C	.	-	-	-	-	-	.
O=C(CC[C@H]1O[C@@H](n2ccc(=O)[nH]c2=O)[C@H](O)[C@@H]1O)NCc1cccc2ccccc12	.	-	-	.	.	-	.
Cc1ccc(NC(=O)CSc2nc3nn(-c4ccccc4)c(=O)c-3c3n2CCCCC3)cc1F	.	-	74	-	-	-	-
CC(Oc1ccc(Br)cc1Cl)C(=O)Nc1ccncc1 (centres undefined)	.	-	-	-	-	-	.
COc1ccc(/C=C(\NC(=O)c2ccc([N+](=O)[O-])cc2)C(=O)N2CCOCC2)cc1	-	-	82	-	-	-	87
CCn1c2ccccc2c2cc(NC(=O)c3ccc(C)c([N+](=O)[O-])c3)ccc21	-	-	52.2	.	-	-	-
O=C1CC(c2cccc([N+](=O)[O-])c2)c2cc3c(cc2N1)CCC3 (centres undefined)	-	-	51	-	-	-	33
N#Cc1ccccc1Sc1ccccc1C(=O)Nc1ccc(Br)cc1	-	-	51	.	-	-	-
O=c1[nH]c(=S)[nH]c2c1[C@H](C1CC1)O[C@H](CCc1ccccc1)C2	.	-	-	.	.	.	.
N/C(=N\OC(=O)CC1CCCCC1)c1cccc([N+](=O)[O-])c1	-	-	62	-	-	-	68
Cc1cccn2c(=O)c3cc(S(=O)(=O)c4ccc(Br)cc4)c(=N)n(C4CCCCC4)c3nc12	.	-	51	.	-	-	-
COc1ccc(-c2nnc(SCC(=O)Nc3ncc(C(F)(F)F)cc3Cl)n2CC(C)C)cc1	-	-	79	.	-	-	81
COc1cccc(/C=C(/C(=O)OCC(N)=O)c2ccccc2)c1	-	-	-	-	-	-	.
CCN(CC)S(=O)(=O)c1ccc2oc(C(=O)N3CCc4ccccc4C3)c(C)c2c1	-	-	-	-	-	-	.
COCCN(C(=O)CCC(=O)Nc1cc(C)on1)C(C(=O)NC(C)(C)C)c1cccc(OC)c1OC (centres undefined)	.	-	-	.	-	-	.
COc1ccc(NC(=O)c2c(N)no[n+]2[O-])cc1	-	-	-	-	-	-	.
CNC(=O)c1ccccc1Sc1ccccc1C#N	-	-	-	-	-	-	.
CCCCC(=O)Nc1nc(-c2ccc(S(=O)(=O)N3CCOCC3)cc2)cs1	.	-	88	-	-	-	91
N#Cc1cc2nc(O)c(O)nc2cc1[N+](=O)[O-]	.	-	52	-	-	-	56
O=C(CCc1ccccc1)OCC(=O)c1cccc([N+](=O)[O-])c1	-	-	56	-	-	-	57
SMILES	m-calpain inh	aDG glyco act	FAS TE block	TAG inh	MIN6 prolif	Cardio protect	FAS-TE inh conf
COc1ccc([N+](=O)[O-])cc1C(=O)NCCOc1ccc(Cl)cc1	.	-	63	.	-	-	68
CSc1nc2ccc(Cl)cc2[nH]1	-	-	-	.	-	-	.
Cc1ccc(S(=O)(=O)Nc2ccccc2C(=O)Nc2nc(-c3ccc(F)cc3)cs2)cc1	-	-	56.0	.	-	-	57.5
Cc1ccc(S(=O)(=O)Nc2ccc(-c3csc(-c4ccccc4)n3)cc2)cc1	-	-	72	.	-	-	-
COC(=O)c1cc(C(=O)Nc2nnc(CC(C)C)s2)cc([N+](=O)[O-])c1	-	-	51	.	-	-	-
COc1ccc2cc3cc(C(=O)Nc4ccc5c(c4)OCCO5)oc3nc2c1	-	-	-	-	-	-	.
Cc1c(N=Nc2ccc(O)cc2)c(=O)n(-c2ccccc2)n1C	-	-	-	-	-	-	.
O=C1c2ccccc2S(=O)(=O)c2cc(N3CCN(C(=O)c4ccccc4)CC3)ccc21	.	.	.	.	-	.	.
Cc1cc(-c2nnc3n2N=C(c2ccccc2Br)CS3)n[nH]1	-	-	-	-	-	-	.
Cc1ccc(NC(=O)c2ccc(S(=O)(=O)N3CC(C)CC(C)C3)cc2)cc1S(=O)(=O)N1CCOCC1 (centres undefined)	.	-	50	-	.	-	-
O=S(=O)(c1ccc(-c2csc(-c3cccnc3)n2)cc1)N1CCOCC1	-	-	79	-	-	-	82
C[C@@H](NC(=O)c1ncn(C)c1C(=O)N[C@H](C)c1ccccc1)c1ccccc1	.	-	-	-	-	-	.
CC(=O)N1c2ccc(S(=O)(=O)N(C)CC(=O)NC(C)c3ccccc3)cc2CC1C (centres undefined)	.	-	-	.	-	-	.
CCCCc1c(C)c(C#N)c2nc3ccccc3n2c1Cl	-	.	.	.	.	.	.
COc1cc(C2NCC(c3ccc(Cl)cc3Cl)c3c2[nH]c2ccccc32)cc(OC)c1OC (centres undefined)	-	-	66	.	-	-	-
CC(=O)OCCNc1cc(SC(C)C)c2nonc2c1[N+](=O)[O-]	-	-	-	-	-	-	.
Cc1cc(=O)n2nc(N3CCCC(C(=O)Nc4ccc(C)c(C)c4)C3)sc2n1 (centres undefined)	.	-	-	-	-	-	.
COc1ccc(CCNS(=O)(=O)c2ccc(N3CCCC3=O)cc2)cc1	-	-	-	-	-	-	.
O=C(Nc1cccc(S(=O)(=O)N2CCOCC2)c1)c1cn(-c2ccccc2)nc1-c1ccccc1	-	-	51.4	.	-	-	-
O=C1CSc2ccc(C(=O)Nc3cccc(S(=O)(=O)Nc4ccc(Br)cc4)c3)cc2N1	-	-	50	.	-	-	-
